According to PubChem BioAssay (EPA / NIEHS):
Results filed as inconclusive are left out. Calls of active or inactive are those of the source. Rule for the calls, unless noted: active = hit-call score of the fitted dose curve at least 0.9, where 1 is the maximum; inactive = score below 0.9.

Assays:
[1] = biological target: Nuclear respiratory factor 1 (Homo sapiens) (UniProt Q16656); test: ATG_NRF1_CIS: Attagene CIS-FACTORIAL HepG2 Assay for human Nuclear Respiratory Factor 1 (NRF1) Orphan Gene (AID 2282987); details: HepG2 NRF1 cis-element reporter, Attagene multiplex; actives raise or lower the signal
Outline: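 Using DMSO as baseline, gain- or loss-of-signal was fitted for reporter mRNA levels in HepG2 cells transiently transfected with cis-regulated reporter units. Samples were taken 24 h after dosing and read by RT-PCR with capillary electrophoresis.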

[2] = ATG_NFI_CIS: Attagene CIS-FACTORIAL HepG2 Assay for human Nuclear Factor I (NFI) (AID 2282989); details: HepG2 cis-regulatory reporter, NFI response element transcription; actives raise or lower the signal
Outline: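 Transfected HepG2 liver cells, exposed 24 h, supplied total RNA for oligo(dT) reverse transcription and reporter-specific PCR. Labelled, HpaI-cut fragments were sized by capillary electrophoresis; DMSO set the baseline for bidirectional fitting.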

[3] = ATG_NF_kB_CIS: Attagene CIS-FACTORIAL HepG2 Assay for human Nuclear Factor Kappa B (NF-kB) (AID 2282991); details: HepG2 Attagene cis-factorial NF-kB reporter mRNA; actives raise or lower the signal
Outline: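 Endpoint from a 52-component multiplexed HepG2 reporter panel: cis-regulated transcription units transiently transfected, 24 h dosing, reporter mRNA quantified by RT-PCR and capillary electrophoresis, scored as increase or decrease against DMSO.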

[4] = ATG_Oct_MLP_CIS: Attagene CIS-FACTORIAL HepG2 Assay for human Octamer-Binding Transcription Factor (Oct) (AID 2282993); details: HepG2 Attagene cis-factorial Oct reporter, mRNA; actives raise or lower the signal
Outline: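 Using HepG2 cells bearing transfected cis-reporter constructs, mRNA induction was read after 24 h by fluorescent RT-PCR and capillary electrophoresis, with DMSO defining baseline for gain- or loss-of-signal fits.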

[5] = biological target: Cellular tumor antigen p53 (Homo sapiens) (UniProt P04637); test: ATG_p53_CIS: Attagene CIS-FACTORIAL HepG2 Assay for human p53 Transcription Factor (AID 2282994); details: HepG2 p53 cis-element reporter, Attagene mRNA; actives raise or lower the signal
Outline: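 HepG2 cells transiently transfected with multiplexed cis-regulated reporter transcription units read endogenous TF activity. After 24 h compound exposure, reporter mRNA was quantified by RT-PCR, fluorescent labelling, HpaI digestion and capillary electrophoresis; bidirectional fits versus DMSO baseline.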

[6] = BSK_3C_TissueFactor: BioMAP Diversity Plus: 3C Assay for Tissue Factor Biomarker Activity (AID 2282997); details: BioMAP 3C HUVEC, tissue factor biomarker readout; actives raise or lower the signal
Outline: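 HUVEC were treated 24 h, then surface tissue factor measured by ELISA and fitted bidirectionally against DMSO. Parallel SRB total-protein staining assessed overt cytotoxicity at the same time point.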

[7] = BSK_3C_uPAR: BioMAP Diversity Plus: 3C Assay for Urokinase-type plasminogen activator receptor (uPAR) Biomarker Activity (AID 2282998); details: BioMAP 3C HUVEC, uPAR biomarker ELISA; actives raise or lower the signal
Outline: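 In this endothelial cell-based assay, human umbilical vein primary cells were treated with chemicals and harvested at 24 h. uPAR was quantified using ELISA, with gains or losses fitted relative to DMSO controls.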

[8] = BSK_3C_VCAM1: BioMAP Diversity Plus: 3C Assay for Vascular cell adhesion molecule 1 (VCAM1) Biomarker Activity (AID 2282999); details: BioMAP 3C HUVEC, VCAM1 ELISA, cytokine-stimulated; actives raise or lower the signal
Outline: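 Endothelial cells from human umbilical vein are treated with test chemical. At 24 h, VCAM-1 is measured by ELISA, and responses in either direction are fitted relative to DMSO.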

[9] = BSK_4H_Eotaxin3: BioMAP Diversity Plus: 4H Assay for Eotaxin 3 Biomarker Activity (AID 2283000); details: primary human endothelial cells (HUVEC); actives raise or lower the signal
Outline: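 Eotaxin-3 (CCL26) levels were measured by ELISA in HUVEC primary cultures 24 h post-dosing. Gain or loss of signal was fitted in both directions, with DMSO serving as baseline and negative control.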

[10] = biological target: human Peroxisome Proliferator-activated Receptor alpha (PPARa), PPARA (gene 5465) (UniProt Q07869); test: ATG_PPARa_TRANS: Attagene TRANS-FACTORIAL HepG2 Assay for human Peroxisome Proliferator-activated Receptor alpha (PPARa) (AID 2283001; active = hit-call score of the fitted dose curve at least 0.9, where 1 is the maximum)
Outline: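 Reporter transcripts from GAL4-UAS units in transfected HepG2 were quantified 24 h after dosing. Detection used reverse transcription, PCR, fluorescent primer extension and capillary electrophoresis, with DMSO as baseline.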

[11] = read-out: Intercellular Adhesion Molecule 1 (ICAM1), ICAM1 (gene 3383); test: BSK_3C_ICAM1: BioMAP Diversity Plus: 3C Assay for Intercellular Adhesion Molecule 1 (ICAM1) Biomarker Activity (AID 2283003); details: primary human endothelial cells (HUVEC); actives raise or lower the signal
Outline: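 Primary human umbilical vein endothelial cells in the BioMAP 3C system were exposed to chemicals for 24 h, then ICAM-1 was quantified by ELISA. Activity was fitted bidirectionally against the DMSO negative control baseline.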

[12] = biological target: Peroxisome proliferator-activated receptor gamma (Homo sapiens) (UniProt P37231); test: ATG_PPARg_TRANS: Attagene TRANS-FACTORIAL HepG2 Assay for human Peroxisome Proliferator-activated Receptor-gamma (PPARg) (AID 2283007; active = hit-call score of the fitted dose curve at least 0.9, where 1 is the maximum)
Outline: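 Endpoint reflects upward reporter mRNA change versus DMSO controls. Setup: transiently transfected HepG2, GAL4-UAS reporters driven by chimeric NR-Gal4, 24 h incubation, RT-PCR with capillary electrophoresis read-out.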

[13] = biological target: Nuclear receptor subfamily 1 group I member 2 (Homo sapiens) (UniProt O75469); test: ATG_PXR_TRANS: Attagene TRANS-FACTORIAL HepG2 Assay for human Pregnane X Receptor (PXR) (AID 2283008; active = hit-call score of the fitted dose curve at least 0.9, where 1 is the maximum)
Outline: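 HepG2 cells transiently transfected with multiple reporter units, here a PXR-GAL4 chimera driving a GAL4-UAS reporter; 24 h compound exposure. Reporter mRNA measured by RT-PCR, FAM labelling and capillary electrophoresis; gain of signal fitted against DMSO baseline.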

[14] = biological target: human Peroxisome Proliferator-activated Receptor delta (PPARd), PPARD (gene 5467) (UniProt Q03181); test: ATG_PPARd_TRANS: Attagene TRANS-FACTORIAL HepG2 Assay for human Peroxisome Proliferator-activated Receptor delta (PPARd) (AID 2283002; active = hit-call score of the fitted dose curve at least 0.9, where 1 is the maximum)
Outline: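 Read-out is induced reporter mRNA, quantified by RT-PCR with fluorescent labelling and capillary electrophoresis after 24 h dosing. Cells are HepG2 transiently carrying multiple GAL4-UAS reporter units driven by exogenous NR-GAL4 chimeras; DMSO serves as baseline.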

[15] = BSK_3C_Proliferation: Cell Proliferation Assessment in the BioMAP Diversity Plus: 3C Assay (AID 2283006); details: primary human endothelial cells (HUVEC);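 for AC50: potency may reflect either rise or fall in cell number versus DMSO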
Outline: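 Human umbilical vein endothelial cells were grown sub-confluent and exposed to chemical for 48 h, then fixed with 10% TCA and stained with 0.1% sulforhodamine B; absorbance at 560 nm gave relative cell number, fitted bidirectionally against DMSO baseline.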

[16] = ATG_NRF2_ARE_CIS: Attagene CIS-FACTORIAL HepG2 Assay for human Nuclear Factor Erythroid 2 Related Factor 2 (NFR2) response to Antioxidant Response Elements (ARE) (AID 2282992); details: HepG2 Attagene ARE/NRF2 reporter, transcription factor activity; actives raise or lower the signal
Outline: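 HepG2 cells transiently transfected with multiplexed cis-regulated reporter transcription units measure endogenous transcription factor activity. Reporter mRNA at 24 h is quantified by RT-PCR, fluorescent labelling and capillary electrophoresis, with bidirectional fitting relative to DMSO.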

[17] = biological target: human Retinoic Acid Receptor beta (RARb), RARB (gene 5915) (UniProt P10826); test: ATG_RARb_TRANS: Attagene TRANS-FACTORIAL HepG2 Assay for human Retinoic Acid Receptor beta (AID 2283004; active = hit-call score of the fitted dose curve at least 0.9, where 1 is the maximum)
Outline: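 HepG2 cells were transiently transfected with GAL4-UAS reporter units that report activity of exogenous chimeric NR-Gal4 proteins, then exposed to compound for 24 h. Reporter mRNA was quantified by RT-PCR with capillary electrophoresis fluorescence, as gain of signal over DMSO.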

[18] = biological target: Retinoic acid receptor alpha (Homo sapiens) (UniProt P10276); test: ATG_RARa_TRANS: Attagene TRANS-FACTORIAL HepG2 Assay for human Retinoic Acid Receptor alpha (RARa) (AID 2283005; active = hit-call score of the fitted dose curve at least 0.9, where 1 is the maximum)
Outline: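 Reporter transcripts, measured by RT-PCR with fluorescent labeling and capillary electrophoresis after 24 h dosing, reflect activity of an exogenous human RARa–GAL4 fusion in transiently transfected HepG2. Fitted for increase relative to DMSO.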

[19] = biological target: human Retinoic Acid Receptor gamma (RARg), RARG (gene 5916) (UniProt P13631); test: ATG_RARg_TRANS: Attagene TRANS-FACTORIAL HepG2 Assay for human Retinoic Acid Receptor gamma (RARg) (AID 2283009; active = hit-call score of the fitted dose curve at least 0.9, where 1 is the maximum)
Outline: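 HepG2 cells transiently transfected with multiplexed reporter units expressing chimeric RARg-GAL4 and GAL4-UAS-driven reporters; 24 h compound exposure. Reporter mRNA quantified by RT-PCR with fluorescent labelling and capillary electrophoresis; gain-of-signal fitted relative to DMSO baseline.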

Measured: AC50

human Retinoic Acid Receptor gamma (RARg), RARG (gene 5916), sequence (P13631 whole entry, looked up, the tested form may be a part): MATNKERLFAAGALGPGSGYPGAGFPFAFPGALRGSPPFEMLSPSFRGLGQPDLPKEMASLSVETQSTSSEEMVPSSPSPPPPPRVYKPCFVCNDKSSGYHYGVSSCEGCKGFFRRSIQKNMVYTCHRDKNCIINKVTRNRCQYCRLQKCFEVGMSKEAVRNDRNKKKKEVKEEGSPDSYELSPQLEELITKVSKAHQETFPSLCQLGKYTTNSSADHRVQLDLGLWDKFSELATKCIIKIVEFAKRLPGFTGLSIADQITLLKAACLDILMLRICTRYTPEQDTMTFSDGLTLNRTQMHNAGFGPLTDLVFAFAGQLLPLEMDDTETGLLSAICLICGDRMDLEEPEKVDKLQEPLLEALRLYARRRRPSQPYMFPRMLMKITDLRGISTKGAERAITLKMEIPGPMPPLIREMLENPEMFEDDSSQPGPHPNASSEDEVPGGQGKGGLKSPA
human Peroxisome Proliferator-activated Receptor delta (PPARd), PPARD (gene 5467), sequence (Q03181 whole entry, looked up, the tested form may be a part): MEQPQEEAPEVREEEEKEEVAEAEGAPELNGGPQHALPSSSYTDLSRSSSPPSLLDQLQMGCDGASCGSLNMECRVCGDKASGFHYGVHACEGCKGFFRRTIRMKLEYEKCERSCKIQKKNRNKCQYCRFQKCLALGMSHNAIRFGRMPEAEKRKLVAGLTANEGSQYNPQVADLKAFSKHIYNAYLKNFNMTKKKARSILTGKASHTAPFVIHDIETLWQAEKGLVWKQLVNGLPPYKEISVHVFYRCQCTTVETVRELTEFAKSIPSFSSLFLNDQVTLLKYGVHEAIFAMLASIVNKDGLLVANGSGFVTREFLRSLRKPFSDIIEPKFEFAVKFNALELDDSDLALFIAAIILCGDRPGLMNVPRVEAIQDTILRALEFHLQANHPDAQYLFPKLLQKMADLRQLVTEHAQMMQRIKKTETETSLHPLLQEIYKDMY
Retinoic acid receptor alpha (Homo sapiens), sequence (P10276 whole entry, looked up, the tested form may be a part): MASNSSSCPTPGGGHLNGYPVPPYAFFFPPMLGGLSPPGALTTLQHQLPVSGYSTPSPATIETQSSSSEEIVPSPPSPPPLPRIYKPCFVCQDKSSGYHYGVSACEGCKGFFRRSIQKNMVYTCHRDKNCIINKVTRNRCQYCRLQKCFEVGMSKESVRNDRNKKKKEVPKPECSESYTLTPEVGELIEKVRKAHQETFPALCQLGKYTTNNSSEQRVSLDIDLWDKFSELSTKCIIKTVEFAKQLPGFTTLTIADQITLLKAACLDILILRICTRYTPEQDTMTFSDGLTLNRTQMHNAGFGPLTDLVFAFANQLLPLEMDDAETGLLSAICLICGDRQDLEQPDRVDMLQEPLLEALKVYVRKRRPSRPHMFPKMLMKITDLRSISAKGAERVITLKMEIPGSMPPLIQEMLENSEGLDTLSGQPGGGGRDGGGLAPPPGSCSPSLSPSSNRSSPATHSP
Nuclear receptor subfamily 1 group I member 2 (Homo sapiens), sequence (O75469 whole entry, looked up, the tested form may be a part): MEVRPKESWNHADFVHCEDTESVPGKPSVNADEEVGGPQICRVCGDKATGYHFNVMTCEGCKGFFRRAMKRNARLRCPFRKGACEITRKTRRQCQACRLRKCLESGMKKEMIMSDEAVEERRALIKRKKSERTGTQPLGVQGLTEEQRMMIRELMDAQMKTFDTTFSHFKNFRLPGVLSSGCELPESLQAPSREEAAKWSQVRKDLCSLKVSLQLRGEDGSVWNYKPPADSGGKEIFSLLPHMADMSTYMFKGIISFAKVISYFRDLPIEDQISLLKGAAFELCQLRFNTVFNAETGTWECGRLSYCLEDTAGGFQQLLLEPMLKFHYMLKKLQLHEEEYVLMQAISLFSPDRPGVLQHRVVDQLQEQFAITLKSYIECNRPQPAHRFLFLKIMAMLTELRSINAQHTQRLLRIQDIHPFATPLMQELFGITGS
Nuclear respiratory factor 1 (Homo sapiens), sequence (Q16656 whole entry, looked up): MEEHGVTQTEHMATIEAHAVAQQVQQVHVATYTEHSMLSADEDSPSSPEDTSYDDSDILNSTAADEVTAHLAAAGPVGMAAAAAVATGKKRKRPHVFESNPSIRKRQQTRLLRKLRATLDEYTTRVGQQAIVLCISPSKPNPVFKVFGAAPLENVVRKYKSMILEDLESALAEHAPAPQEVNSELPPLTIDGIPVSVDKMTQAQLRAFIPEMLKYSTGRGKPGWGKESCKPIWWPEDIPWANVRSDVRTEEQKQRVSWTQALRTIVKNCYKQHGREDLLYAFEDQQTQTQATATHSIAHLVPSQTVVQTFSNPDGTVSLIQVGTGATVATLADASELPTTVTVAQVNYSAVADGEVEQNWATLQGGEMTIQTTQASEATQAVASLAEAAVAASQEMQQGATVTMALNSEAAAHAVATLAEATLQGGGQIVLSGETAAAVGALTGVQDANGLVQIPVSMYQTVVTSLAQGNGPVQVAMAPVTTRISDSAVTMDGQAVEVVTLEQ
Peroxisome proliferator-activated receptor gamma (Homo sapiens), sequence (P37231 whole entry, looked up, the tested form may be a part): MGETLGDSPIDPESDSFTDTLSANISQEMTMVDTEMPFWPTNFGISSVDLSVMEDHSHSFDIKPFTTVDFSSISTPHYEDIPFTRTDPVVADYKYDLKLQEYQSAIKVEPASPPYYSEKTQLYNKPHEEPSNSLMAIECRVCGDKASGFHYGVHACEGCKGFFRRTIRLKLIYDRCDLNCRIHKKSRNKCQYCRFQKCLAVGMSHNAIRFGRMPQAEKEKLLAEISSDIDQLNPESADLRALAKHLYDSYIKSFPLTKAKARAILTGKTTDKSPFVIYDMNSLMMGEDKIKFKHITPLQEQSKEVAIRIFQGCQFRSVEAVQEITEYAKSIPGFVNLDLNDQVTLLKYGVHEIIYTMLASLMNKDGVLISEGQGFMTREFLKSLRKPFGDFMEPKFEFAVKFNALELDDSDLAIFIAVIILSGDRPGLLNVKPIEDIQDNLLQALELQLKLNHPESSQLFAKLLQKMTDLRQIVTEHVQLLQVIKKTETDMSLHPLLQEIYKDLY
Cellular tumor antigen p53 (Homo sapiens), sequence (P04637 whole entry, looked up): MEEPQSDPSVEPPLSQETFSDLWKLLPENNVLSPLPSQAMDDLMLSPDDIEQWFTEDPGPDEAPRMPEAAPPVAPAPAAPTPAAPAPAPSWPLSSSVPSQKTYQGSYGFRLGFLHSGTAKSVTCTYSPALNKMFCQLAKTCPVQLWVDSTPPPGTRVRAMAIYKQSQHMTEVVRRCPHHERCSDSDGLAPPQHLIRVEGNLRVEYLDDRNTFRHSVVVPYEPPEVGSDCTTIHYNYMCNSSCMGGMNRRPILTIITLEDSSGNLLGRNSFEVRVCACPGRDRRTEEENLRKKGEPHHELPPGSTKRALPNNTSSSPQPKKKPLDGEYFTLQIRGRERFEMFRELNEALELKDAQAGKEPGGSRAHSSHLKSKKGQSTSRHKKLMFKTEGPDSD
human Peroxisome Proliferator-activated Receptor alpha (PPARa), PPARA (gene 5465), sequence (Q07869 whole entry, looked up, the tested form may be a part): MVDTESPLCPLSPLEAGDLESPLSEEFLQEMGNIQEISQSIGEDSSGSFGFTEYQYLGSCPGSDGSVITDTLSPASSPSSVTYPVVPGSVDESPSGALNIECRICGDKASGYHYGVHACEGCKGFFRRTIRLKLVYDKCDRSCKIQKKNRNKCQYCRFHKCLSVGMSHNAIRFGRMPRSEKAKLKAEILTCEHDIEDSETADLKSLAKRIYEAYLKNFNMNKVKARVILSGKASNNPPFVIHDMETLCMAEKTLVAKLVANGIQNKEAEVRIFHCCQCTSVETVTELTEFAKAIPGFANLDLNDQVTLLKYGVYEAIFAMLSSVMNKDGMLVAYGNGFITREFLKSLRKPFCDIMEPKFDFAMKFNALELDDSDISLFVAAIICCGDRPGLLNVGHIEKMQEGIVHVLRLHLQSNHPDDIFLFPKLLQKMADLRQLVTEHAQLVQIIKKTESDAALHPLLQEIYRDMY
human Retinoic Acid Receptor beta (RARb), RARB (gene 5915), sequence (P10826 whole entry, looked up, the tested form may be a part): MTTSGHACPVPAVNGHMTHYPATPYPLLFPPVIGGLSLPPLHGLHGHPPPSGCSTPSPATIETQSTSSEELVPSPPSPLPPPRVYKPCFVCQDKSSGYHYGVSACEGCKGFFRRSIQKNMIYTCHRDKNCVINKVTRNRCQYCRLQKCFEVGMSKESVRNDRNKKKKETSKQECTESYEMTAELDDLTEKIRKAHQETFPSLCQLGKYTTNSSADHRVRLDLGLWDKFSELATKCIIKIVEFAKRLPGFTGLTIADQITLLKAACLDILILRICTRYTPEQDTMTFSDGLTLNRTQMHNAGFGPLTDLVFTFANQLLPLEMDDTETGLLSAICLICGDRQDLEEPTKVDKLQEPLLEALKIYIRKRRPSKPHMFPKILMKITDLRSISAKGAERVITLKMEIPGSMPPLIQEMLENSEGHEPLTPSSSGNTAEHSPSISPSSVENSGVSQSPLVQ

CCCCCCCCCCCCCCO
active: [2] 179 µM | [6] 36.6 µM | [7] 34.4 µM | [8] 32.8 µM | [9] 38.4 µM | [11] 35.5 µM
inactive: [1] | [3] | [4] | [5] | [10] | [12] | [13]

CCCCCOC(C)=O
active: [15] 20.8 µM
inactive: [1] | [2] | [3] | [4] | [6] | [7] | [8] | [9] | [14] | [11]

CCOC(N)=O
not listed: [3] | [10] | [12] | [13] | [17] | [18] | [19]
inactive: all other assays above

OC[C@H]1O[C@@](CO)(O[C@H]2O[C@H](CO)[C@@H](O)[C@H](O)[C@H]2O)[C@@H](O)[C@@H]1O
not listed: [5] | [10] | [13] | [14] | [16] | [18] | [19]
inactive: all other assays above

NC(N)=O
not listed: [5] | [10] | [12] | [13] | [17] | [18] | [19]
inactive: all other assays above

c1ccc2c(c1)-c1cccc3c1c-2cc1ccccc13
active: [9] 0.148 µM
not listed: [5] | [10] | [16] | [17]
inactive: all other assays above

COS(C)(=O)=O
not listed: [5] | [10] | [13] | [14] | [17] | [18] | [19]
inactive: all other assays above

CCCCCCCC/C=C\CCCCCCCC(=O)OC[C@@H](O)[C@H]1OC[C@H](O)[C@H]1O
not listed: [13] | [14] | [16] | [17]
inactive: all other assays above

OC[C@H]1O[C@@H]2O[C@H]3[C@H](O)[C@@H](O)[C@@H](O[C@H]4[C@H](O)[C@@H](O)[C@@H](O[C@H]5[C@H](O)[C@@H](O)[C@@H](O[C@H]6[C@H](O)[C@@H](O)[C@@H](O[C@H]7[C@H](O)[C@@H](O)[C@@H](O[C@H]1[C@H](O)[C@H]2O)O[C@@H]7CO)O[C@@H]6CO)O[C@@H]5CO)O[C@@H]4CO)O[C@@H]3CO
not listed: [3] | [5] | [10] | [12] | [13] | [14] | [17]
inactive: all other assays above
